# Unmarked numbers belong to inactive results.
# How the values were obtained:
# Test in all cases: log2 ratio of Biotin-Ahx-Ub-VS probe labelling (fragment/DMSO); higher = less target engagement (more negative = stronger competition), active = hit call of the paper (q ≤ 0.05, log2 ratio ≤ -1)
# Conditions in all cases: compound concentration: 200 uM; treatment time: 3 h
# USP42 = target: T1, USP42 (UniProt Q9H9J4)
# T1 sequence (whole entry): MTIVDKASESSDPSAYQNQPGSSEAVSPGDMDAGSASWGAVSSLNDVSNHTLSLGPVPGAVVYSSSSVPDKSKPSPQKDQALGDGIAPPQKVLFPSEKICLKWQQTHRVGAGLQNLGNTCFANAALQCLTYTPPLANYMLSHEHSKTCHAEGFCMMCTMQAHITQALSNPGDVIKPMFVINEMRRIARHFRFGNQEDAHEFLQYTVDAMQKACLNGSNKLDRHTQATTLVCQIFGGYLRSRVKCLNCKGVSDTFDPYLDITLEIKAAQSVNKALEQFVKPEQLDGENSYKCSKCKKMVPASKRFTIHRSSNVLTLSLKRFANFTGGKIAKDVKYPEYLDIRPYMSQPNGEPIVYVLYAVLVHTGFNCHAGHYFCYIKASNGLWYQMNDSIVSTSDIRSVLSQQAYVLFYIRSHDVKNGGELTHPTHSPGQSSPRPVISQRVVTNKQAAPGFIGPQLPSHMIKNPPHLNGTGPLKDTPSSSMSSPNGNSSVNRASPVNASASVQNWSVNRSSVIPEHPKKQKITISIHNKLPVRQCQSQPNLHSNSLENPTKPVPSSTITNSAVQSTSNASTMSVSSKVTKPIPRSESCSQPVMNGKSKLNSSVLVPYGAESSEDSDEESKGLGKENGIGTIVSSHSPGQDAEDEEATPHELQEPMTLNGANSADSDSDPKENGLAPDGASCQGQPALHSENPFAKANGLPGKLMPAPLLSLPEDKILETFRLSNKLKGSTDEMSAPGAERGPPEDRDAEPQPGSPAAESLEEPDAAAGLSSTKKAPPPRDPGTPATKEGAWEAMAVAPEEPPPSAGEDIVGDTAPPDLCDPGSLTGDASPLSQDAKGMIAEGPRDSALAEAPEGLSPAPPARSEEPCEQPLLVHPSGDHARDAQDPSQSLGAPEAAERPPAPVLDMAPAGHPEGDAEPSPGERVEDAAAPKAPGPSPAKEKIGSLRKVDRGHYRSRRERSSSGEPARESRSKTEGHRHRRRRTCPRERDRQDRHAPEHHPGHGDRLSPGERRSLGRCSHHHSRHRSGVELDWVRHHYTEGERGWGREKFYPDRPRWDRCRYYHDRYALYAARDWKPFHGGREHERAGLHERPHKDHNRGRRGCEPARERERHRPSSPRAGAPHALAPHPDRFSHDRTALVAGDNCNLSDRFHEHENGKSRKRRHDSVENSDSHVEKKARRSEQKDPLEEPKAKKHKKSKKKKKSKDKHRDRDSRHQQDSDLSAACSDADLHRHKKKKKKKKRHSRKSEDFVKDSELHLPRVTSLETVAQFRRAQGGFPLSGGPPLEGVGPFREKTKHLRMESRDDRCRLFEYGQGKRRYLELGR
# Method in brief: (§1)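 HEK293T lysate (495 µg per sample, in Tris/CHAPS/IGEPAL buffer with protease inhibitors) was treated in triplicate with fragment at 200 µM or with DMSO for 3 h. It was then treated with Biotin-Ahx-Ub-VS (0.5 µM final) for 1 h. Labelled DUBs were NeutrAvidin-enriched, digested with LysC and trypsin, and run by diaPASEF LC-MS/MS. Spectronaut label-free quantities were global-median-normalised. Values are average log2 ratios fragment/DMSO by unpaired t-test, using proteins with ≥2 unique peptides.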
# USP46 = USP46 (UniProt P62068)
# Method in brief: as §1
# USP47 = target: T2, USP47 (UniProt Q96K76)
# T2 sequence (whole entry): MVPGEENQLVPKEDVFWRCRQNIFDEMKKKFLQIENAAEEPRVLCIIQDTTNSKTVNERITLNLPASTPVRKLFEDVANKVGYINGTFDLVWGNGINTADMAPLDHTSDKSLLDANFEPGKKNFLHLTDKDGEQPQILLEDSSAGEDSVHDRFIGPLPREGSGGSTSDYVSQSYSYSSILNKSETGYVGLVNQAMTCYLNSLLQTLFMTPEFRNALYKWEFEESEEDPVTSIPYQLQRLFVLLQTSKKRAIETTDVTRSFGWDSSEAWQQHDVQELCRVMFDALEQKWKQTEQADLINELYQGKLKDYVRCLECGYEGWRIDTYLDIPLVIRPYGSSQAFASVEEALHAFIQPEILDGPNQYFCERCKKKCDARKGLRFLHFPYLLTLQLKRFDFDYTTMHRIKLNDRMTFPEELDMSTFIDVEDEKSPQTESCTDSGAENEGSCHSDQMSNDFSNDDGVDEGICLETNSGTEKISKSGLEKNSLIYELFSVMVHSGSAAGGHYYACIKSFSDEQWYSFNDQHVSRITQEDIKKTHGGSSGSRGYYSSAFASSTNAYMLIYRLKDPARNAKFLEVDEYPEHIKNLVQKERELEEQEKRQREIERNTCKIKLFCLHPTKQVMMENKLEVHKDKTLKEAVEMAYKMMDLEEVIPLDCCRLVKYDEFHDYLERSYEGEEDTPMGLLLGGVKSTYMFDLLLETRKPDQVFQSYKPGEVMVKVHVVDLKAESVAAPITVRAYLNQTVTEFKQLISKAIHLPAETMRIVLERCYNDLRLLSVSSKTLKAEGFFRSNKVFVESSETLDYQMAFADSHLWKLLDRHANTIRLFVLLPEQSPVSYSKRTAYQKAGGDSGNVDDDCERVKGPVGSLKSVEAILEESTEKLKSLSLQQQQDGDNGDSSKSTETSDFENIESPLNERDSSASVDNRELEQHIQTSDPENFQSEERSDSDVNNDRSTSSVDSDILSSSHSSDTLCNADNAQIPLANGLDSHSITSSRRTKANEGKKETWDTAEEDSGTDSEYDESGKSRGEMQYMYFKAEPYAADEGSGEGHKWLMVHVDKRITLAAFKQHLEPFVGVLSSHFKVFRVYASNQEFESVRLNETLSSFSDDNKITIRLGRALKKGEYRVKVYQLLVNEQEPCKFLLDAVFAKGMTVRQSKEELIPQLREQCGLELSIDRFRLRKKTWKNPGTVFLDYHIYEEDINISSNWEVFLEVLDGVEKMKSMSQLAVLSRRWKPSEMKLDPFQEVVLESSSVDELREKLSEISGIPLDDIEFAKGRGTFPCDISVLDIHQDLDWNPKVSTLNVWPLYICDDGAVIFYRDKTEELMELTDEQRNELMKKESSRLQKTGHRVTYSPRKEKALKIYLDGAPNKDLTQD
# Method in brief: as §1
# USP48 = target: T3, USP48 (UniProt Q86UV5)
# T3 sequence (whole entry): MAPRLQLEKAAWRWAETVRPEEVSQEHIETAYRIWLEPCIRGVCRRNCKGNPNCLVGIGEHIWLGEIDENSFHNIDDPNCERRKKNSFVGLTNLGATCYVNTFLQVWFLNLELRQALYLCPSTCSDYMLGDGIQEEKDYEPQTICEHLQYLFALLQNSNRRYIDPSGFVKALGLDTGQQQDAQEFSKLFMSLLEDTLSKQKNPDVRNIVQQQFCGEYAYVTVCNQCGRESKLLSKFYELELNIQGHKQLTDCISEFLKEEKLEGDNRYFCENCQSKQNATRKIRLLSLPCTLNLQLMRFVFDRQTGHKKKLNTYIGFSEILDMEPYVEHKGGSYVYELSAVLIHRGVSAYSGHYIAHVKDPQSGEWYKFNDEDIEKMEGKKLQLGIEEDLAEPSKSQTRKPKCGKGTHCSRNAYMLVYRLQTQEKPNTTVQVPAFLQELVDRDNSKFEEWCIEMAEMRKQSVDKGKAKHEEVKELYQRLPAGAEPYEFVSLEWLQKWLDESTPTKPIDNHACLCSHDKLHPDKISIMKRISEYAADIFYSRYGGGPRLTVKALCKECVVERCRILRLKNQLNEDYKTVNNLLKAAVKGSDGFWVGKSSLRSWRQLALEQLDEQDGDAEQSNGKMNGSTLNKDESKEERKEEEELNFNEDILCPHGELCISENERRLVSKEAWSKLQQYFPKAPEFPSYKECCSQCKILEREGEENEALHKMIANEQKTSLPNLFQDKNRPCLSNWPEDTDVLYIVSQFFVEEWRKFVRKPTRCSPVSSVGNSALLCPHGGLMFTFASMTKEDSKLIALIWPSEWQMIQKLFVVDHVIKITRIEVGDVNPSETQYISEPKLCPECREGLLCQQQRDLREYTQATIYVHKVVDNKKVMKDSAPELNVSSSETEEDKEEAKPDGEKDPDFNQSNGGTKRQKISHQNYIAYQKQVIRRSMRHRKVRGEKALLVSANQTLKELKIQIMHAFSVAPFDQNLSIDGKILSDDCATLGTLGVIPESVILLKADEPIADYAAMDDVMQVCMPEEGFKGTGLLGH
# Method in brief: as §1
# USP5 = target: T4, USP5 (UniProt P45974)
# T4 sequence (whole entry): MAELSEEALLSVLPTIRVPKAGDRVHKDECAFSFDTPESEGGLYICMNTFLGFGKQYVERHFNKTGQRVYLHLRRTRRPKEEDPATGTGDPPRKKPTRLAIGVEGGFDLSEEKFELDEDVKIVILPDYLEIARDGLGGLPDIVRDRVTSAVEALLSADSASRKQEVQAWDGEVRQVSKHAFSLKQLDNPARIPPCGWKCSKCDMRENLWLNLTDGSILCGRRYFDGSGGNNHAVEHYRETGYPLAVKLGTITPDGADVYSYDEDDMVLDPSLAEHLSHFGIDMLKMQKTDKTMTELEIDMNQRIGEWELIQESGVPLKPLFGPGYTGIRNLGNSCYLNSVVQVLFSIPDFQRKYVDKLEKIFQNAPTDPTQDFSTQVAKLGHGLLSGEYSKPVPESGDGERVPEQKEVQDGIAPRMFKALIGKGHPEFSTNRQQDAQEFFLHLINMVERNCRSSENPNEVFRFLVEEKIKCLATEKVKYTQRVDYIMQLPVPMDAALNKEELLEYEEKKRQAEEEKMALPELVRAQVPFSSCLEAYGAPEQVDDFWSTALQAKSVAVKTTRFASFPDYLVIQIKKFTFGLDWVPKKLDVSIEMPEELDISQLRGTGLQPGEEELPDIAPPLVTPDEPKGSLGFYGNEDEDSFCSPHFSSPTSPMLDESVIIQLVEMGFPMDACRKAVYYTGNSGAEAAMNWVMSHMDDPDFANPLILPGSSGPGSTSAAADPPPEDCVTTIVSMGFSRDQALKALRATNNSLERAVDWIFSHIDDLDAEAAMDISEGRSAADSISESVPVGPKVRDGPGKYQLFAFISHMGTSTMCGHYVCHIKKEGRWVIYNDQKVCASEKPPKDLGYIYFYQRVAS
# Method in brief: as §1
# USP54 = USP54 (UniProt Q70EL1)
# Method in brief: as §1
# USP7 = USP7 (UniProt Q93009)
# Method in brief: as §1
# USP8 = target: T5, USP8 (UniProt P40818)
# T5 sequence (whole entry): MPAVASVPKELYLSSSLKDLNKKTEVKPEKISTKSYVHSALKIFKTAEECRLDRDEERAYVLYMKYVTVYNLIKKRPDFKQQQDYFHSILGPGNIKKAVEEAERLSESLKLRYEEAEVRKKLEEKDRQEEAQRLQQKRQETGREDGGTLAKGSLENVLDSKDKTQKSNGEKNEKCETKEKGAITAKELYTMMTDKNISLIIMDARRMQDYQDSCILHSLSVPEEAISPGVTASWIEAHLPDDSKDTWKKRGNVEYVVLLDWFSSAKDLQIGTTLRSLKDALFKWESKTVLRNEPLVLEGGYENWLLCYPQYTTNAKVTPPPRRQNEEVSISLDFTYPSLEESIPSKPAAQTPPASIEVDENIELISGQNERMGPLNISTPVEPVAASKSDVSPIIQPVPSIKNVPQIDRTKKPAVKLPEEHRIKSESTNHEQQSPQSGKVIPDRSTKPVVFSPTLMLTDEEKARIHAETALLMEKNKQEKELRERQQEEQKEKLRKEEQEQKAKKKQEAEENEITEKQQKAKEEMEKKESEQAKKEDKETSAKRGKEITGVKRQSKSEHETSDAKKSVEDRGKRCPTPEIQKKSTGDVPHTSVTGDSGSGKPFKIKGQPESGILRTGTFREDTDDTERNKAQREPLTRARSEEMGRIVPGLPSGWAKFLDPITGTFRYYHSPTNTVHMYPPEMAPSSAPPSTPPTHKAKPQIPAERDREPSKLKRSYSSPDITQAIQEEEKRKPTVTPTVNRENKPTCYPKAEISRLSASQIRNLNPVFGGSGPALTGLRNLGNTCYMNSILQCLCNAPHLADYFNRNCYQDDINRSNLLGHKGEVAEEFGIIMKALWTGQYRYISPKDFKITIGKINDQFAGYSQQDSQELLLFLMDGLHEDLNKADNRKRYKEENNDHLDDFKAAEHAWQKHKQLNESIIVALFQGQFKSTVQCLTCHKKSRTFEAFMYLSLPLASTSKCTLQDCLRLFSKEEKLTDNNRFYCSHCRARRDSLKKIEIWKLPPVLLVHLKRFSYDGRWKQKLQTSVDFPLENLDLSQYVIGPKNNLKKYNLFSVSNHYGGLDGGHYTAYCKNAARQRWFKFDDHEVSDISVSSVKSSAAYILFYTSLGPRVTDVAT
# Method in brief: as §1
# Chain of USP54 (Q70EL1 whole entry): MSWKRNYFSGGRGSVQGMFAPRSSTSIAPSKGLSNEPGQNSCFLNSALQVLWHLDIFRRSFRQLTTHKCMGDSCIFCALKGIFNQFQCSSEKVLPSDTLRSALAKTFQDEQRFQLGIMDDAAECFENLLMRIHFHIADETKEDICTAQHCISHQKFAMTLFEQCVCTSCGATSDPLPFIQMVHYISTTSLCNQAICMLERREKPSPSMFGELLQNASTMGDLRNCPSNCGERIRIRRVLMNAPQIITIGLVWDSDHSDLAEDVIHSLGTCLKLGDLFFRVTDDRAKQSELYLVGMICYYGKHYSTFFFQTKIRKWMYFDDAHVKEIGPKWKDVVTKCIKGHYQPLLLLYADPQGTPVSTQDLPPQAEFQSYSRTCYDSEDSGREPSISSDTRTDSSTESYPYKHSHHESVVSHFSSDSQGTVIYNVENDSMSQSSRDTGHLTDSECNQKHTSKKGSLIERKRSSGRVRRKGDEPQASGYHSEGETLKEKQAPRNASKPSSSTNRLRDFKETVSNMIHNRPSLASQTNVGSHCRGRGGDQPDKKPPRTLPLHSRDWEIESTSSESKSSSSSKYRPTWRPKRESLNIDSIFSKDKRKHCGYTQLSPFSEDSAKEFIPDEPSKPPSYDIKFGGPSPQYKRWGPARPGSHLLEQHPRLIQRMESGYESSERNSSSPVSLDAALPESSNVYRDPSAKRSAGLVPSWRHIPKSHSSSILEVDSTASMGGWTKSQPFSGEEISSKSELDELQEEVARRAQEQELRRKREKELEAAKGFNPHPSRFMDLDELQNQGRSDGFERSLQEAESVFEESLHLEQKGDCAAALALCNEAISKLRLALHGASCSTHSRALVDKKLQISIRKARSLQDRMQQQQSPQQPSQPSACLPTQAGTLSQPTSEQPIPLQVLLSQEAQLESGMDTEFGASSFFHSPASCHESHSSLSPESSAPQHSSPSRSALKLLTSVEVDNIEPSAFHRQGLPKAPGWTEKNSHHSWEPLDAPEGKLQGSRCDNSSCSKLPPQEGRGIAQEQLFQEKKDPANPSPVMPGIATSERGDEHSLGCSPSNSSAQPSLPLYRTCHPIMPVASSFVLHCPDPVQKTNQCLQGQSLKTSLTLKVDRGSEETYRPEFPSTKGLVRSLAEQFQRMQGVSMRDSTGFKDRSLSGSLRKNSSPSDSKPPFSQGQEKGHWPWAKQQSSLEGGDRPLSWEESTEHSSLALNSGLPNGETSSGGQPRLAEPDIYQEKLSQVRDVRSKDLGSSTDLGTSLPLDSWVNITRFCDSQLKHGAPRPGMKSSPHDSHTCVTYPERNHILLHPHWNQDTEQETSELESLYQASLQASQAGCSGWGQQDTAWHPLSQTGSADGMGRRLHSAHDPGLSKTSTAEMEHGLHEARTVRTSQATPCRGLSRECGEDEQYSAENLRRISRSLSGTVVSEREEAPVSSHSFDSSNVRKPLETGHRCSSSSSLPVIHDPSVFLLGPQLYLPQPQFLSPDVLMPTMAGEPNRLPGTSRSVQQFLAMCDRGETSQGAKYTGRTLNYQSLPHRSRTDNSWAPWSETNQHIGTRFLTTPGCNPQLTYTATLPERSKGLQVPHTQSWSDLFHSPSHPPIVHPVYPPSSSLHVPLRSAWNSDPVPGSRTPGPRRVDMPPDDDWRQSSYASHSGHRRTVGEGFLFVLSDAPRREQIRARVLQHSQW
# Chain of USP7 (Q93009 whole entry, looked up): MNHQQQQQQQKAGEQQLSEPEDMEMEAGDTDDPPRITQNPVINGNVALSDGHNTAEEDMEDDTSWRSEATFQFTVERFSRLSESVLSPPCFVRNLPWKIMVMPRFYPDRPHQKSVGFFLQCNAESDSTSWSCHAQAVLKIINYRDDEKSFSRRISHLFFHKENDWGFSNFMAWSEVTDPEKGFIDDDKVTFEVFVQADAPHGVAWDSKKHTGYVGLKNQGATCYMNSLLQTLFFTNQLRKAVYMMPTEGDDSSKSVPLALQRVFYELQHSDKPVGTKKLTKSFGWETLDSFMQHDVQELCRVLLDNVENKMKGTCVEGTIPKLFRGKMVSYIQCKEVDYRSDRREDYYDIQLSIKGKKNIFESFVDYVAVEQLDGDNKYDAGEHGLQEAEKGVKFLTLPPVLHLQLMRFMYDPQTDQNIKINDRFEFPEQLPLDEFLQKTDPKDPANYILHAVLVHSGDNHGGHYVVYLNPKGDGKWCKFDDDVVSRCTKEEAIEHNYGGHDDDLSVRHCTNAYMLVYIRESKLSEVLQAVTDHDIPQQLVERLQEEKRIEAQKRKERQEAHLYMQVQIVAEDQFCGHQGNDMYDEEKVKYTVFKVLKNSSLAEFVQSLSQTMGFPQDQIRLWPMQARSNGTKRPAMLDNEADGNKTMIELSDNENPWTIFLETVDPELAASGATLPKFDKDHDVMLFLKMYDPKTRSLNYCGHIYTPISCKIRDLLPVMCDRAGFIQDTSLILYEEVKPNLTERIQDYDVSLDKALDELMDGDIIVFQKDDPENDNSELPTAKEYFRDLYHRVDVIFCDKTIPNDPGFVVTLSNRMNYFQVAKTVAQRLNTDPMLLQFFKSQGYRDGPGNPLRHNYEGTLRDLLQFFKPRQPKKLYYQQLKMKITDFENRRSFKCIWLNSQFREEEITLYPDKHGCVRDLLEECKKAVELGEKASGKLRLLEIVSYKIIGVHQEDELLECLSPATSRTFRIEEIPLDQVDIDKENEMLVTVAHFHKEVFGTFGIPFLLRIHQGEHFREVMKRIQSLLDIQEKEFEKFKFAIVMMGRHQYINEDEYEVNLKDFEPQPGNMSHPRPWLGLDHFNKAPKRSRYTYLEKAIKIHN
# Chain of USP46 (P62068 whole entry): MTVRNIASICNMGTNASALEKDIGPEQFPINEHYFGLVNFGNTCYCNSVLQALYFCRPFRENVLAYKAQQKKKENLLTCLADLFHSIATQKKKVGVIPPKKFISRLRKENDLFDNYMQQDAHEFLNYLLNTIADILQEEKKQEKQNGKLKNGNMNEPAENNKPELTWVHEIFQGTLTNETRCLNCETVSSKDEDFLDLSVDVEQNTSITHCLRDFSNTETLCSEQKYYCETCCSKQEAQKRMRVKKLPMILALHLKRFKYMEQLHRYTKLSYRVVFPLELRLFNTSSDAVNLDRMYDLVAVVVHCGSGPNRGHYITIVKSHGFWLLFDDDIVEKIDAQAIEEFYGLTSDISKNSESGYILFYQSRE
smiles,measurement,setting,value
Cc1n[nH]c2c1CN(C(=O)CCl)CC2,log2 ratio of Biotin-Ahx-Ub-VS probe labelling,USP42,0.421
same,log2 ratio of Biotin-Ahx-Ub-VS probe labelling,USP46,-0.91
same,log2 ratio of Biotin-Ahx-Ub-VS probe labelling,USP47,-1.08 (active)
same,log2 ratio of Biotin-Ahx-Ub-VS probe labelling,USP48,-0.779
same,log2 ratio of Biotin-Ahx-Ub-VS probe labelling,USP5,-0.67
same,log2 ratio of Biotin-Ahx-Ub-VS probe labelling,USP54,0.337
same,log2 ratio of Biotin-Ahx-Ub-VS probe labelling,USP7,-0.758
same,log2 ratio of Biotin-Ahx-Ub-VS probe labelling,USP8,-1.11 (active)
